LASV entry inh: qHTS for Inhibitors of binding or entry into cells for Lassa Virus; Lassa virus pseudotype entry inhibition, cell reporter; Potency, µM (highest dose often 37.9 µM), inactives show top-dose activity change, negative = inhibition, hits mostly inhibitors; actives 1.2% (n = 300,000); calls by dose curve; tested in HEK293 cells; further: potency means the concentration at half of the fitted maximal effect; nearly all actives have a fitted effect of over 50% in size
Pf growth 48h: Primary qHTS for delayed death inhibitors of the malarial parasite plastid, 48 hour incubation | Potency, µM (highest dose often 28.7 µM), for inactives: at the top dose activity change, negative = inhibition, most hits filed as inhibitors | AID 504832, 2011 | P. falciparum luciferase growth in erythrocytes, 48 h | actives 5.9% (n = 310,000); further: potency means the concentration at half of the fitted maximal effect
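A one-generation exposure of luciferase-tagged malaria parasites in RPMI 1640/Albumax erythrocyte culture, 37 C and 5% CO2. Inhibition is inferred from decreased luminescence after adding detection reagent.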
Pf growth 96h: Primary qHTS for delayed death inhibitors of the malarial parasite plastid, 96 hour incubation | P. falciparum luciferase reporter growth, 96 h | actives 6.9% (n = 320,000) | Potency, µM (doses to about 28.7 µM), for the others: at the top dose activity change, negative = inhibition, actives largely listed as inhibitors; further: potency means the concentration at half of the fitted maximal effect
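P. falciparum expressing integrated firefly luciferase, in erythrocytes at 2% hematocrit, 0.05% parasitemia, incubated with compounds 96 h at 37 C, 5% CO2. Growth inhibition read as loss of luminescence; two-generation exposure targets delayed-death apicoplast inhibitors.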
HCV inhibitor: qHTS Assay for Inhibitors of Hepatitis C Virus (HCV); Huh7.5.1 HCVcc-Cre infection, luciferase reporter, 44 h; Potency, µM (highest dose often 41.8 µM), for the others: top-dose activity change, negative = inhibition, actives largely listed as inhibitors; actives 3.4% (n = 340,000); further: potency means the concentration at half of the fitted maximal effect
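Compounds are dispensed onto cells plated 4 h earlier at 1,000 per well, with HCVcc-Cre virus (about 0.5 moi) added next. Following 44 h of culture, luminescent signal is measured for 15 sec after 15 min with substrate at room temperature.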
MARV entry inh: qHTS for inhibitors of binding or entry into cells for Marburg Virus; Marburg virus pseudotyped entry inhibition, cell reporter; Potency, µM (titrated, usually from 37.8 µM), without a hit: at the top dose activity change, negative = inhibition, most hits filed as inhibitors; actives 1.8% (n = 300,000); AID 540276, 2011; calls by dose curve; tested in HEK293 cells; further: potency means the concentration at half of the fitted maximal effect
HCMV inh: qHTS Assay for inhibitors of the human cytomegalovirus (HCMV) | HFF cells, HCMV-luciferase reporter, 72 h; hits give low values | activity change, negative = inhibition, % at 57.5 µM | actives 4.5% (n = 410,000) | AID 1259415, 2018; in the data active means activity change below about -60%; inconclusive means no clear call, values can overlap the other calls; inactive means above about -39%
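Human foreskin fibroblasts infected with luciferase-reporter HCMV at MOI 1 PFU/cell, compounds at two doses. Luciferase measured 72 h post infection; normalized to buffer-only basal and Salinomycin (10uM) controls.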
The depositor's hits bear a star; i = inactive; ? = inconclusive; / = not tested or not shown; + = active, no number; ! = not confirmed by another sample; [ ] = another dose, or the depositor's remark. Shown are actives, neighbours in structure and some others; about 14% of the full set was active somewhere. Unless noted, the call rests on the fitted dose curve; in most records, active means well fitted inhibition curve with a large enough effect; inconclusive means small, poorly fitted or top-dose-only effect, or another doubt; inactive means no such curve, though single readings can be large or run the other way. On the % scale 0 is the no-effect control and ±100 the full control effect.

SMILES	LASV entry inh	Pf growth 48h	Pf growth 96h	HCV inhibitor	MARV entry inh	HCMV inh
Cc1ccc(/C(O)=C2\C(=O)C(=O)N(Cc3ccco3)[C@@H]2c2cccs2)cc1	/	/	/	/	2%	/
CC1(C)N=C(N)NC(Nc2ccccc2Cl)=N1	5%	-34%	31%	-8%	15%[46.1 µM]	-7
CC(C)C[C@H]1CNC(=O)C(=O)N1C[C@@H]1CCCN1C[C@H](Cc1ccccc1)N1C[C@H](Cc2ccccc2)N(CCc2ccccc2)C(=O)C1=O	/	/	/	/	/	-9
CCOc1ccc(N2C(=O)/C(=C/c3ccccc3)N=C2SC)cc1	/	155%	40%	-15%	/	-21
COc1ccc(N(CC(=O)NCc2ccc(C)cc2)S(=O)(=O)c2c(C)[nH]c(=O)[nH]c2=O)cc1	12%[46.1 µM]	25%	4.7µM*	20%	8%[46.1 µM]	+!
CCOc1ccc(S(=O)(=O)N2CCC(C(=O)NCC3CCCO3)CC2)cc1C (stereo not drawn)	6%[46.1 µM]	10%	2.3µM*	3%	?	-9
Cc1cc(/C=C(/C#N)c2nc3ccccc3[nH]2)c(C)n1-c1ccccc1C(=O)O	/	8.3µM*	19%	16%	-5%[46.1 µM]	-34
CCCS(=O)(=O)n1nc(-c2ccc(C)cc2)cc1N	/	/	4.7µM*	-19%	/	30
COC(=O)[C@@]12C[C@@H](CC(=O)NCCCCc3ccccc3)C(=O)N(Cc3ccco3)C1=CCC(C)(C)C2	/	/	/	/	/	-13
Cc1cc(C)n2c(SCC(=O)N3CCN(S(=O)(=O)c4ccc(Cl)cc4)CC3)nnc2n1	-11%	?	?	1%	14%[46.1 µM]	-73*
CCOC(=O)N1CCC(N2Cc3cccc(C(=O)Nc4ccccc4OC)c3C2=O)CC1	/	9.3µM*	?	-21%	/	9
O=C1C2=C(Nc3ccccc3SC2c2ccco2)c2ccccc21 (stereo not drawn)	?	0.33µM*	6%	?	?	29
COc1ccc(C2C(C#N)=C(N)N(N(C)C)C3=C2C(=O)CC(C)(C)C3)cc1 (stereo not drawn)	/	3%	166%	21%	0%	-16
CN(C)C(=O)C1C2NC(=S)N(c3ccccc3)C1(C)Oc1ccccc12 (stereo not drawn)	?	6%	?	13%	-1%[46.1 µM]	-16
COc1ccccc1OCC(=O)N/N=C/c1cccc2cccnc12	-18%	3%	13µM*	10%	-28%	-4
Cc1cc(C)cc(NC(=O)Cn2nnc(C(=O)Nc3cc(C)cc(C)c3)c2N)c1	-17%[46.1 µM]	/	/	/	-30%[46.1 µM]	-83*
COCCNC(=O)[C@H]1[C@H](CO)[C@H]2Cn3c(ccc(-c4ccc(F)cc4)c3=O)[C@@H]1N2C(=O)NC(C)C	/	/	/	/	/	3
CC(=O)Nc1ccc(CN(C)c2c(C)nc3ccc(C(=O)N(C)Cc4ccccc4)cn23)cc1	/	/	/	/	/	1
COc1cccc(C(=O)Nc2sc(C(C)C)cc2C(N)=O)c1OC	/	?	13µM*	?	/	18
O=C(CN1CCN(CC(=O)Nc2cccc(F)c2)CC1)NCC1(N2CCOCC2)CCCCC1	/	?	?	2%	/	-19
CC1CCc2sc(C(=O)NC3CCN(Cc4ccccc4)CC3)cc2C1 (stereo not drawn)	/	8.3µM*	6.6µM*	11µM*	/	?
COc1cc(OC)cc(-c2c(-c3cccs3)c3cc(-c4ccc5c(c4)OCCO5)ccc3n2C)c1	/	6.6µM*	?	?	/	1
CS(=O)(=O)N1CCc2cc(-c3csc(NCC4CCCO4)n3)ccc21 (stereo not drawn)	-1%	9.3µM*	?	-29%	-3%	53
CC1CCCN(S(=O)(=O)c2ccc(NC(=O)Cc3ccc(S(=O)(=O)N4CCOCC4)s3)cc2)C1 (stereo not drawn)	-1%	?	7.4µM*	?	2%[46.1 µM]	?
c1ccc(N2CCCCC2)c(Nc2nc3ccccc3n3cnnc23)c1	?	?	-26%	6.3µM*	?	?
SMILES	LASV entry inh	Pf growth 48h	Pf growth 96h	HCV inhibitor	MARV entry inh	HCMV inh
COc1ccc(NC(=O)CN(c2ccc(C)cc2)S(=O)(=O)c2cccc3nonc23)cc1OC	-21%[46.1 µM]	/	/	/	?	-8
C[N+]1(C)CCO[C@@](O)(c2ccc(-c3ccc([C@]4(O)C[N+](C)(C)CCO4)cc3)cc2)C1	/	/	/	/	16%	/
CCn1c(SCc2ccccc2)nnc1C1CCCCC1	-11%	?	9.3µM*	5%	?	-24
O=[N+]([O-])c1cccc(CN2CCN(Cc3ccc(Br)cc3)CC2)c1	/	-22%	?	22µM*	/	-74*
O=[N+]([O-])c1ccc(N2CCOCC2)cc1SCc1ccco1	2%	0%	42%	11µM*	?	-1
Cc1ccc2[nH]c3c(=O)n(CC(=O)Nc4ccc(Br)cc4C)ncc3c2c1	3%[46.1 µM]	/	/	/	/	-4
O=C(CSc1nnc(NC(=O)c2ccccc2F)s1)NCC1CCCO1 (stereo not drawn)	-8%	69%	85%	13%	?	35
CCN(CC)C1CCN(C(=O)c2ccc(OC3CCN(CCc4ccccc4)CC3)cc2)C1 (stereo not drawn)	/	?	33%	7.1µM*	/	-14
CCCCC(O)(c1ccc(CC)cc1)C(CN1CCOCC1)c1ccccc1 (stereo not drawn)	/	1.9µM*	-7%	?	/	-71*
Cn1cnnc1SCC(=O)c1c(N)n(Cc2ccccc2)c(=O)n(C)c1=O	0%	?	?	8%	-10%[46.1 µM]	-64*
CCOC(=O)N1CCc2[nH]c3ccc(C)cc3c2C1	?	10%	-17%	?	?	-15
Cc1cc(O)ccc1NC(=O)Cc1cccc2ccccc12	-35%[46.1 µM]	/	/	-3%	-5%[46.1 µM]	-16
CC1(C)Oc2ccc3ccc(=O)oc3c2/C(=C/Nc2ccc(O)cc2)C1=O	?	?	-14%	?	?	-85*
Cc1ccc(C)c(Cn2c(C(C)NC(=O)c3ccc(F)cc3)nc3ccccc32)c1 (stereo not drawn)	17%[46.1 µM]	/	/	/	3%[46.1 µM]	-17
O=C(/C=C/c1c(F)cccc1Cl)Nc1ccc(S(=O)(=O)Nc2ncccn2)cc1	5%	-5%	13µM*	0%	-1%	10
CCC(=O)NC(NC(=S)Nc1ccc(S(N)(=O)=O)cc1)C(Cl)(Cl)Cl (stereo not drawn)	-15%	-6%	2.1µM*	14%	?	21
Cc1ccc(CCC(=O)Nc2ccc(C)c(C)c2)o1	/	38%	37%	-7%	/	0
O=C(CN1C(=O)/C(=C\c2cccc(Cl)c2)Oc2ccccc21)N1CCN(c2ccccn2)CC1	/	23%	9.3µM*	/	/	/
COc1cccc(=O)c2c(C)n(CC(=O)c3ccccc3)c(C)c12	-10%[46.1 µM]	?	293%	-25%	-9%[46.1 µM]	18
